Laboratory results published in PubChem BioAssay AID1445 (SRMLSC, 2008).
The whole screen tested about 220,000 compounds, of which about 910 (0.41%) were called active.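 How the source made its calls: active means primary inhibition above the hit cutoff, then over 50% inhibition at one or more dose response concentrations (cut at about 23% in these data, passing the limit was not always enough); inconclusive means conflicting primary data, or primary hits not chosen for dose response; inactive means low primary inhibition, or under 50% at every dose.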 The entries come from a sample that favours actives as a whole. Measured potencies and affinities stand elsewhere.

Target: Aminopeptidase N (Plasmodium falciparum (isolate 3D7)) (UniProt O96935)
Assay: P. falciparum M1AAP inhibitors, biochemical, fluorogenic H-Leu-NHMec substrate, 1536-well (AID 1445);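 further: plate controls were DMSO full reaction for no effect and no enzyme background for full effect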
Conditions: recombinant M1AAP, H-Leu-NHMec fluorogenic kinetic assay; at 30 µM, active compounds read high unless noted

Chain of Aminopeptidase N (Plasmodium falciparum (isolate 3D7)) (O96935 whole entry, looked up): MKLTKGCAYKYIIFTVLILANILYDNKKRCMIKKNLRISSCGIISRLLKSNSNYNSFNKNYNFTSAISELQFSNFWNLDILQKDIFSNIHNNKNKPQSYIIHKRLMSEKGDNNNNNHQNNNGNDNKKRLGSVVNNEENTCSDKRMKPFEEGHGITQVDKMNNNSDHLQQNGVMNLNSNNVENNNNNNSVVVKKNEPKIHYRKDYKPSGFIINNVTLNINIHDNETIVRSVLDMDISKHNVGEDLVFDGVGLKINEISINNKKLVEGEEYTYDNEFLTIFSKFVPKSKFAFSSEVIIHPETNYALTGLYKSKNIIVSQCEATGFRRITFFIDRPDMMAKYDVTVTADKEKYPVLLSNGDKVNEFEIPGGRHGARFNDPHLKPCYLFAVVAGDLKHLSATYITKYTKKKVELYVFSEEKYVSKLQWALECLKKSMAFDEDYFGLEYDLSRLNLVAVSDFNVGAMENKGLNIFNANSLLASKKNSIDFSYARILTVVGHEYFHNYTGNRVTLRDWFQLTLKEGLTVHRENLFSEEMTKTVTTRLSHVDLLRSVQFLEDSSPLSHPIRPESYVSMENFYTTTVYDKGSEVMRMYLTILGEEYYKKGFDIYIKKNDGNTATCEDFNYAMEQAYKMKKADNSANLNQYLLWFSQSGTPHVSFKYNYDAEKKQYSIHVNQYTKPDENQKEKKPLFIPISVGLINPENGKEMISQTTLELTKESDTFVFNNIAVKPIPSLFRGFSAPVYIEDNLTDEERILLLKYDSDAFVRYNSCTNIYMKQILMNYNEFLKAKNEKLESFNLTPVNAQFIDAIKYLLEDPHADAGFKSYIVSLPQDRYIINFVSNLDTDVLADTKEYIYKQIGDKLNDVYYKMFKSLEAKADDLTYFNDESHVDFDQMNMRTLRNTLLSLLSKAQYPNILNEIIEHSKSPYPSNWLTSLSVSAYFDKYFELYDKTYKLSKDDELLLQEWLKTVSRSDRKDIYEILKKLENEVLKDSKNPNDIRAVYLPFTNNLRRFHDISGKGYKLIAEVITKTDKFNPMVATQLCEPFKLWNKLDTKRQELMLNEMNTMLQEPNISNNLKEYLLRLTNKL

| SMILES | inhibition |
| --- | --- |
| O=C(Nc1ccc(Cl)cc1)c1ccc(-n2cccn2)c([N+](=O)[O-])c1 | 0.77% (inactive) |
| COC(=O)C1=C(Nc2ccc(C)cc2)C=C(C)C(C(=O)OC)C1c1ccc(OC)cc1 (stereo not drawn) | -4% (inactive) |
| CC(=O)c1ccc(Sc2ccccc2N)c([N+](=O)[O-])c1 | 0.73% (inactive) |
| CCCCCN(C(=O)NC(=O)Nc1ccccc1C)S(=O)(=O)c1ccccc1 | -0.93% (inactive) |
| O=C(Nc1ccncc1)Nc1ccccn1 | 3.11% (inactive) |
| COC(=O)C(=C/C(C)=C/c1cccs1)C(=O)OC | 13.8% (inactive) |
| N#Cc1c(N)sc(=S)c2c1CCCCC2 | 23.8% (active) |
| NC(=O)c1ccccc1N/C=C1\CCCCC1=O | 10.2% (inactive) |
| Cc1cc(NC(=O)CSc2nc(C(C)C)nc3c2c(=O)n(C)c(=O)n3C)no1 | 5.47% (inactive) |
| CN1CCN(Cc2oc(CO)cc(=O)c2O)CC1 | -1.32% (inactive) |
| C=C(C)C(=O)Nc1cccc(C2=NOC3(C2)C[C@@H](C(N)=O)N(C(=O)c2ccc(Cl)cc2)C3)c1 (stereo partly drawn) | 4.17% (inactive) |
| CC(/C=N/Nc1nc(N2CCCCC2)nc(N2CCCCC2)n1)=C\c1ccccc1 | 5.4% (inactive) |
| COC(=O)CSc1nnc(-c2ccc(NS(=O)(=O)c3ccccc3)cc2)o1 | 7.24% (inactive) |
| O=C(N1CCOCC1)N1CCC(NC(=O)C23CC4CC(CC(C4)C2)C3)CC1 | -1.68% (inactive) |
| C/C(=N\NC(=O)c1ccc(Br)cc1)C1C(=O)c2ccccc2C1=O | 39.9% (inactive) |
| c1coc(-c2nc3nc4ccccc4nc3n2CC2CCCO2)c1 (stereo not drawn) | 26% (active) |
| COc1cc(NC(=O)c2cccs2)c(OC)cc1NC(=O)CCn1nnc2ccccc21 | 25% (active) |
| Nc1ccc2nc(-c3ccc(Cl)cc3)[nH]c2c1 | 14% (inactive) |
| COc1ccc(OC)c(C(=O)c2c(C)oc3cc([N+](=O)[O-])c(O)c([N+](=O)[O-])c23)c1 | 7.96% (inactive) |
| Cn1c(SCC(=O)c2ccc(F)cc2)nnc1-c1cnccn1 | -2.54% (inactive) |

| SMILES | inhibition |
| --- | --- |
| CCCCN1CNC(=S)N(c2ccccc2OCC)C1 | 1.13% (inactive) |
| CCOC(=O)CSc1nnc(Cc2ccccc2)n1CC1CCCO1 (stereo not drawn) | 4.73% (inactive) |
| COC(C[C@@H](O)CC(=O)[C@@H](C)OCc1ccccc1)OC | -6.94% (inactive) |
| O=C(Nc1cnc2sc3c(n2c1=O)CCCC3)c1ccc(F)cc1 | 23.9% (active) |
| CCOc1ccccc1N(CC(=O)NCCOC)C(=O)CCC(=O)Nc1ccccn1 | -5.17% (inactive) |
| O=C(O)CCc1ccc(-c2ccccc2)n1NC(=O)c1ccco1 | 3.09% (inactive) |
| CC(C)C1NC2(C(=O)c3ccccc3C2=O)C2C(=O)N(c3ccc(F)cc3)C(=O)C12 (stereo not drawn) | 0.46% (inactive) |
| Cc1cc(NS(=O)(=O)c2ccc(NC(=O)C(C)N3C(=O)c4ccccc4C3=O)cc2)nc(C)n1 (stereo not drawn) | 2.55% (inactive) |
| Cc1ccn2c(Nc3ccc4c(c3)OCO4)c(-c3ccccn3)nc2c1 | 12.3% (inactive) |
| CC(c1cccs1)N(Cc1ccco1)C(=S)Nc1ccc(F)c(Cl)c1 (stereo not drawn) | 4.95% (inactive) |
| Cc1cc(C)c2c(-n3cccc3)c(C(=O)NNS(=O)(=O)c3ccc(F)cc3)sc2n1 | -2.28% (inactive) |
| CCOc1cc(C=C2C(=O)c3ccccc3C2=O)ccc1OCC(=O)Nc1ccc(C)cc1 | 2.91% (inactive) |
| CCOC(=O)c1c(N2C(=O)Nc3ccccc3N2O)sc2c1CCCC2 | 4.01% (inactive) |
| Cc1nn(-c2ccccc2)c(Cl)c1C(=O)N(C)c1nc(-c2ccc(F)cc2)cs1 | -3.58% (inactive) |
| COc1ccc(C(=O)NNC(=O)CSc2nnc(-c3cccnc3)n2C)cc1 | 10.3% (inactive) |
| Cc1cc(C(=O)COC(=O)C2=NNC(=O)CC2)c(C)n1CCc1ccccc1 | 5.78% (inactive) |
| CCC(C)[C@H](NC(=O)NC1CC1)C(=O)O (stereo partly drawn) | 5.68% (inactive) |
| COC(=O)C(C(C)=O)C1=C/C(=N\S(=O)(=O)c2ccc(C)cc2)c2ccccc2C1=O (stereo not drawn) | 12.9% (inactive) |
| O=C(CSc1nnc(Cc2cc(=O)[nH]c(=O)[nH]2)n1-c1ccc(Cl)cc1)NCC1CCCO1 (stereo not drawn) | 0.41% (inactive) |
| CSc1ccc(-c2nnn(CC(=O)NCc3ccccc3)n2)cc1 | -1.85% (inactive) |

| SMILES | inhibition |
| --- | --- |
| CCCCc1cc(=O)oc2cc(OCc3cc(OC)c(OC)c(OC)c3)c(Cl)cc12 | -3.71% (inactive) |
| CCOc1ccc(NC(=S)Nc2ccc(Br)cc2Cl)cc1 | 2.64% (inactive) |
| Cc1cccc(CN2CCN(CCCc3ccccc3)CC2)c1 | -1.11% (inactive) |
| O=C(Cc1cccs1)NCc1ccccc1 | 3.77% (inactive) |
| CCN(CC)CCOC(=O)c1ccc(N/C=C(/C#N)c2nc(-c3ccc(OC)cc3)cs2)cc1 | 4.36% (inactive) |
| CCOC(=O)Cc1csc(NS(=O)(=O)c2ccc3c4c(cccc24)C(=O)N3CC)n1 | 23.4% (active) |
| CCC1=NN2C(=N)/C(=C\c3ccc(OCc4cc(=O)n5nc(CC)sc5n4)c(OC)c3)C(=O)N=C2S1 | 32.8% (inactive) |
| Cc1nc2ccccc2c2oc(C(=O)N3CCN(C(=O)c4ccco4)CC3)cc12 | 25.5% (active) |
| COc1cccc(NC(=S)N(CCc2ccc(OC)c(OC)c2)Cc2ccccn2)c1 | 4.47% (inactive) |
| O=C(c1ccc(COCC(F)(F)F)o1)N1CCCCCC1 | -0.95% (inactive) |
| COc1cccc(N2CCN(CC(=O)Nc3nnc(-c4ccccc4)s3)CC2)c1 | -5.75% (inactive) |
| O=S(=O)(c1ccccc1)N1CCCC1c1cccs1 (stereo not drawn) | 0.58% (inactive) |
| COc1ccc(-n2c(NC(=O)c3ccco3)c(C#N)c3nc4ccccc4nc32)cc1 | 3.92% (inactive) |
| O=C(COC(=O)c1cccc(C(=O)OCC(=O)NCc2ccc(F)cc2)n1)NCc1ccc(F)cc1 | 5.21% (inactive) |
| COc1cc(OC)cc(C2C(C#N)=C(N)Oc3n[nH]c(-c4cccnc4)c32)c1 (stereo not drawn) | 14.9% (inactive) |
| CC(=O)c1ccc(N2CCN(C(=S)NCCCN(C)C)CC2)cc1 | 6.58% (inactive) |
| Cc1c(C(=O)NCC(C)C)sc2nc(-c3ccc(F)cc3)cn12 | -1.14% (inactive) |
| O=C(CSc1nc2ccccc2c(=O)n1-c1ccccc1)c1c[nH]c2ccccc12 | 1.41% (inactive) |
